This note sets out measurements from PubChem BioAssay (NCI).

About 83,000 compounds went through this panel and 20% of them were active in at least one assay; those are over-represented in the sample as a whole.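 Growth was measured after 48 h exposure to one concentration of compound in 96-well plates. Values under 10 count as active.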 Values without a mark were called inactive. Activity calls are given as the source filed them.

The test has as its system MDA-MB-468 breast. In words: NCI-60 one-dose screen, 48 h (100 = growth as untreated, 0 = no growth, -100 = all killed). The settings on record: 10 µM unless noted.
As for `CN1CCN(CCCOc2ccc3ncnc(Nc4ccc(Oc5cccc(F)c5)c(Cl)c4)c3c2)CC1`, the growth was -66% (active).

With `CS(=O)(=O)Nc1ccc(C(=O)NC(C(=O)NO)c2ccc(-c3cccc(F)c3)cc2)cc1` (centres undefined), the growth was 95%.

Turning to `Cc1cc2c(C(C)C)c(O)c(O)c(C=NCCCCCCC(=O)O)c2c(O)c1-c1c(C)cc2c(C(C)C)c(O)c(O)c(C=NCCCCCCC(=O)O)c2c1O`, the growth was 30.4%.

Regarding `c1csc(-c2c3ccc(=[N+]4CCCCC4)cc-3oc3cc(N4CCCCC4)ccc23)c1`, the growth was -90% (active).

Consider `COc1ccc(-c2c(N)n[nH]c2-c2cc(OC)c(OC)c(OC)c2)cc1`, for which the growth is -0.0987% (active).

Turning to `CNc1ccc(CSc2ccc(Cl)cc2)cc1`, the growth was 78.5%.

Turning to `Cc1cc(-c2ccc(N=Nc3ccc4c(S(=O)(=O)O)cc(S(=O)(=O)O)c(N)c4c3O)c(C)c2)ccc1N=Nc1ccc2c(S(=O)(=O)O)cc(S(=O)(=O)O)c(N)c2c1O`, the growth was 98.2%.

Take `COc1ccc(/C=C/C(=O)c2cccc(NC(=O)CSc3nc4ccccc4c(=O)n3-c3ccccc3)c2)cc1OC`: the growth is 108%.

As to `N#Cc1c(N)sc(=S)c2c1CCCC2`, the growth is 110%.
